From ChEMBL document CHEMBL3988442, “University of Dundee, Small-Polar-MMV Screening Library” (2021)
In all, about 48,000 compounds went through this assay and about 13,000 (27%) showed an effect of 50% or more. This is one part of the list.

test system: Wolbachia pipientis; test: Anti-Wolbachia Cell-Based Screen; type: functional; set-up: scale not given: in the data most compounds retested in dose-response had high values; conditions: 5 µM

SMILES | Percent Effect [%]
Cn1ccc(C(=O)N2CCCC(c3cc(O)n(C)n3)C2)n1 (centres undefined) | 89.67
CNC(=O)CCc1cc(C)nc(C2CCCN2)n1 (centres undefined) | -4.947
Cn1c(-c2ccccc2Cl)nc2cc(C(=O)NCCOCCO)cnc21 | -3.34
CCn1cnnc1C1CCN(C(=O)COCCc2ccccc2)CC1 | 1.598
CCOC(=O)c1nnc2ccccc2c1N1CCOC(C)(C)C1 | 7.014
CC(C)Nc1ccc2c(c1)C1(CCOCC1)C(=O)N2c1ccsc1 | -5.936
O=C(CN(Cc1cccs1)C1CCS(=O)(=O)C1)NCC1CCCCC1 (centres undefined) | 2.941
FC(F)(F)c1ccc(-n2ccnc2-c2cc3n(n2)CCNC3)cn1 | 0.08182
Cl.OC1(Cn2ccc3ncccc32)CCN(Cc2ccccn2)CC1 | -13.22
O=C(CCc1ccccn1)NC1CCCN(C2Cc3ccccc3C2)C1 (centres undefined) | 4.048
Cn1ccnc1C(=O)N[C@@H]1CN(CC2CCOCC2)[C@@H]2CCCO[C@@H]21.O=C(O)C(F)(F)F | 97.93
Cc1cc(C2CCNCC2)nc(-c2ccsc2)n1.Cl | 168.5
CCc1nc(C2CCCN(C(=O)CCn3ccccc3=O)C2)no1 (centres undefined) | -2.479
CC1CCCN(C(=O)NCC(F)F)C1 (centres undefined) | -0.801
Cc1cc(C)c2nc(CN3CCOC(CCO)C3)cc(O)c2c1 (centres undefined) | -3.808
Cc1cc(F)ccc1N1CCCC(NC(=O)CCc2ccncc2)C1 (centres undefined) | 111.2
COCCCN1CCCC(c2nccn2CC2CCC2)C1 (centres undefined) | 85.63
CC(O)CN1CCc2[nH]nc(C(c3ccccc3)c3ccccc3)c2C1 (centres undefined) | 0.8234
CN(C)CCNC(=O)[C@H]1C[C@@H]2CN(C(=O)NC3CCCC3)C[C@H]1O2.O=C(O)C(F)(F)F | 6.498
CNC(=O)c1cccc(NC(=O)Cn2nc(-c3cccs3)oc2=O)c1 | -3.203
CCCOc1cccc(NS(=O)(=O)c2cc(C(=O)O)cs2)c1 | 12.59
O=C(CC1CC1)N1CCC2(COCc3cnc(-c4cccnc4)nc32)C1 (centres undefined) | 110.1
CCCc1cncnc1N1CCC(NCc2ccncc2)CC1 | 5.564

SMILES | Percent Effect [%]
COc1c(C2CCCN2Cc2nnc(C3CC3)n2C)c(C)nn1C (centres undefined) | 1.396
CCCC(C)N(C)Cc1nnc(-c2ccco2)o1 (centres undefined) | -4.256
Cc1ccc2cc(C(=O)N3CCN(S(C)(=O)=O)CC3)[nH]c2c1 | -2.597
Cn1c(CCNc2nccnc2C#N)nc2ccc(F)cc21 | -0.9847
Cc1noc(C)c1CN(C)Cc1nc(N)c2ccccc2n1 | -15.35
c1ccc(C2CCN(c3cncc(-n4cccn4)n3)CC2)cc1 | -3.284
Cc1n[nH]c(SCC(=O)N2C[C@H]3CC[C@@H]2CN(c2ncccn2)C3)n1 | -6.945
COCCOc1ncccc1C(=O)N(C)c1nccs1 | -66.02
CC(=O)N1CCC(C(=O)N(C)[C@@H]2CCC[C@@H](N3CCCC3)[C@@H]2O)CC1 | -16.02
Cc1nn(C)c(C)c1OCC(=O)NCC(O)c1ccccc1F (centres undefined) | -4.984
O=C1CCSCC(C(=O)N2CCOCC2)N1 (centres undefined) | -11.6
CNC(=O)N1CC[C@H]2N(C)CC[C@@]2(C(=O)Nc2ccccc2)CC1 | 2.294
CNS(=O)(=O)CC(=O)N(Cc1ccccc1)c1ccc(C)cc1 | -6.093
CS(=O)(=O)NC1CCN(C(=O)CCn2cccn2)CC1 | -7.028
Cc1ccc(CN2CCc3ncc(CNC(=O)C4CCC4)n3CC2)o1.O=C(O)C(F)(F)F | 89.47
COc1ncccc1CN1CCc2[nH]nc(C(=O)N3CCCC3C)c2C1.O=C(O)C(F)(F)F.O=C(O)C(F)(F)F (centres undefined) | 4.676
COCC(=O)N1CCC(=O)N(C2CCCC2)Cc2cc(F)ccc21 | 102.4
Cc1ccccc1N1CCN(C(=O)c2ncc(F)cc2F)C(C)C1 (centres undefined) | 9.425
CCc1nccn1CCC(=O)N1CCOC(c2ccc(F)cc2)C1 (centres undefined) | 5.391
Cc1cccc(CN2C[C@H]3OC(=O)N(CCCN4CCOCC4)[C@H]3C2)n1 | -5.32
COc1cccc([C@H]2CN(C(=O)c3nnc4n3CCCC4)C[C@@H]2N)c1 | -27.9
Cc1nn(C)c(N2CCOCC2)c1CNCc1ccc(C(C)O)cc1 (centres undefined) | 111.2
O=C(c1cccc(CNS(=O)(=O)c2ccc(F)cc2)c1)N1CCCC1 | 130.7

SMILES | Percent Effect [%]
CC(C)NC(=O)N1CCN(S(=O)(=O)C2CC2)CC2(CNC(=O)C2)C1 (centres undefined) | 10.45
COCC(=O)N1CCC(c2nc3ccc(-c4ccccc4)cn3n2)CC1 | 4.971
CC(Sc1nnnn1C1CCOCC1)C(F)(F)F (centres undefined) | 4.015
COCCN1CCC(c2nc3ccc(N4CCCC4)cn3n2)CC1.O=C(O)C(F)(F)F | -8.298
CN(C)C(=O)C1CCc2nnc(C(C)(C)C)n21 (centres undefined) | 107
Cl.O=C(C1CC1)N1CCc2ccccc2C12CCNCC2 | 85.13
CCc1nc(CN(C)c2nccc(N3CCCC(O)C3)n2)no1 (centres undefined) | 114.5
CN(C)CCN1CC(C(=O)NCc2ccc(C#N)cc2)CC1=O (centres undefined) | -12.86
Cc1cnc(C)c(N2CCCC(CO)(Cc3ccccc3C)C2)n1 (centres undefined) | -4.771
COCCCNC(=O)c1cc(-c2cnc(N(C)C)nc2)cn1CC1CC1.O=C(O)C(F)(F)F | 117.6
CC(C)N(C)Cc1cncc2c1CCN(C(=O)c1ccc[nH]1)C2.Cl.Cl | -17.08
CNc1nc2c(c(C(=O)N3CCCC3)n1)CN(C(=O)CCSC)CC2 | 109.5
Cc1cc(C)c(CNC(=O)NCC2CCCN2C)c(=O)[nH]1 (centres undefined) | -15.32
O=C(NC[C@]12COC[C@H]1CN(Cc1cccc(F)c1)C2)c1ccco1 | 10.17
CCOc1cc(=O)n2c(c1C(=O)OCc1cccc(C)c1)CCCC2 | 85.47
C=Cn1ncc(CN2C[C@@H]3CCCN3C[C@@H]2Cc2ccccc2)c1C | -5.258
Cc1ccc(F)c(NC(=O)CCC(=O)N(C)Cc2cc(C3CC3)[nH]n2)c1 | -39.88
Cn1nccc1C(=O)N1CCC(n2cc(-c3ccsc3)nn2)CC1 | -17.39
CC(=O)NCc1ccc(C(=O)N2CCCC2c2cnn(C)c2)s1 (centres undefined) | 110.6
O=C(c1ccc[nH]1)N1CCc2nnc(Cn3cccn3)n2CC1 | 121.3
Cc1ccsc1CNc1ccccc1C(=O)N1CCNC(=O)C1 | 4.147
Cc1nnc(C2Cc3ccccc3CN2Cc2c(C)noc2C)o1 (centres undefined) | 100.9
CC(NC(=O)CCCOc1ccccc1)c1nnc2n1CCCCC2 (centres undefined) | -1.101

SMILES | Percent Effect [%]
O=c1cc(N2CCCC2)cnn1CCc1cccc(F)c1 | 9.222
Cc1ccc(OCC2CCCN(c3nc(CO)cs3)C2)cc1 (centres undefined) | 87.49
Cc1noc(C)c1CCc1nc(C2CCOC2)no1 (centres undefined) | 100.6
COCc1cc(N2C[C@@H](C)[C@](O)(C3CC3)C2)ncn1 | -1.024
Cc1ccn2ncc(C(=O)N3CCCC(c4cc(C)[nH]n4)C3)c2n1 (centres undefined) | 1.6
CC[C@H]1COCCN1C(=O)c1cnc(N2CCN(C)CC2)nc1C | -29.22
O=C1CCC2(CCN(Cc3ccoc3)CC2)N1OCc1ccccc1F | -6.682
O=C(O)c1ccccc1-c1ccc(CN2CCC(CO)C2)cc1 (centres undefined) | 100.7
Cc1nn(CC(=O)N2CCC3(CN(C)C(=O)O3)C2)c(=O)c2ccccc12 (centres undefined) | 94.98
CCN(C)c1ncnc2c1CCN(C(=O)c1ccno1)CC2 | -25.29
Cc1noc(C)c1CN1CC2(CCN(C(=O)c3c[nH]cn3)C2)CC1=O (centres undefined) | -8.686
CCn1cnnc1C1CCN(C(=O)c2cccc(N(C)C)c2)CC1 | 182
Cc1ccccc1CN1CCN(CC(=O)Nc2cccnc2)CC1 | 7.585
Cc1ccc(S(N)(=O)=O)cc1C(=O)NCC1Cc2ccccc2O1 (centres undefined) | 20.46
O=C(O)C(F)(F)F.O=C1[C@H]2CN(CC3CCOCC3)C[C@H]2CN1Cc1cccc(F)c1 | -3.595
COc1cccc(-c2n[nH]cc2C(=O)NC(C)CC(=O)O)c1 (centres undefined) | -19.78
Cc1cnn(CC2CCCN2C(=O)c2ccc3[nH]nnc3c2)c1 (centres undefined) | 0.8571
O=C(c1cccc(CNC/C=C/c2ccccc2)c1)N1CCCC1 | -7.138
O=C(CC1CN(Cc2ccccc2)CCO1)NC1CCCC1 (centres undefined) | 4.16
N#Cc1ccc(CN2CCN(C(=O)C3CCC3)[C@@H]3CS(=O)(=O)C[C@@H]32)cc1 | -4.315
